IDE act: boosts human insulin-degrading enzyme activity in HEK cells | P14735 | FAbeta-B cleavage, fluorescence polarization; 0% vehicle, 100% cell-free pure enzyme wells | activation, % at 5.96 µM | actives 0.073% (n = 340,000);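 active = activation above the mean of all tested compounds plus 3 SD, set per screening campaign, cut at about 17% in these data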
CRFBP-R2 block: antagonists of CRF-binding protein/CRF-R2 receptor complex; HEK293 CRF-R2/CRF-BP, CRF-induced calcium fluorescence; inhibition, % at 11.8 µM; actives 0.59% (n = 350,000);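 active = inhibition of the ligand-induced calcium signal above about 50% at the single tested concentration, limit read from the data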
IDE inh: inhibits human insulin-degrading enzyme in HEK cells. AID 434962. P14735. inhibition, % at 5.59 µM. FAbetaB cleavage, fluorescence polarization. actives 0.41% (n = 320,000);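 active = percent inhibition above the average of all tested compounds plus 3 SD, set per screening campaign, cut at about 16% in these data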;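 note: IDE supplied by intact live HEK cells; FP after avidin binding of uncleaved biotin substrate so inhibition keeps polarization high; 0% = DMSO wells and 100% = 60 µM reference IDE inhibitor Ii1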
TPT1 inhibitor: inhibitors of Candida albicans tRNA 2'-phosphotransferase TPT1; actives 0.81% (n = 300,000); recombinant caTPT1, FP RNA substrate dephosphorylation; AID 1962; inhibition, % at 5 µM;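 active = inhibition above the mean of all tested compounds plus 3 SD, set per screening campaign, cut at about 24% in these data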;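 note: plate controls were DMSO alone for no effect and ferristatin control at 100 nM for full effect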
Myeloid diff MLP: compounds promoting myeloid differentiation; ER-HoxA9 myeloid progenitors, lysozyme-GFP differentiation, flow cytometry; calls only at 10 µM; actives 1% (n = 360,000); AID 624256;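 active = normalized GFP-positive differentiation at or above the plate's own cutoff, the solvent-only control mean plus 3 SD; inconclusive = no clear call, values can overlap the other calls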;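 note: cells exposed to compound for four days before flow analysis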
CRFR2-BP ag: CRF-BP/CRF-R2 complex agonism. HEK293 CRF-R2/CRF-BP, calcium dye fluorescence (FLIPR); percent of saturating CRF peptide response. activation, % at 13.2 µM. actives 0.46% (n = 350,000);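 active = activation of at least 50%, plus an integration ratio under a set limit after plate pattern correction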;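 note: plate controls were neutral control wells without compound for no effect and CRF at EC100 for full effect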
caTPT1 confirm: TPT1 (C. albicans) inhibition, confirmation. actives 74% (n = 2,400). shares compounds with TPT1 inhibitor. recombinant caTPT1, fluorescence polarization, RNase T1 coupled. inhibition, % at 5 µM;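 active = inhibition above the primary screen limit, the mean inhibition of all tested compounds plus 3 SD, cut at about 25% in these data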
RNase T1 inh: counter-screen for TPT1 inhibitors: inhibitors of Aspergillus oryzae RNase T1; shares compounds with TPT1 inhibitor; RNase T1 cleavage, fluorescence polarization, 1536-well; inhibition, % at 5 µM; actives 83% (n = 2,400);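 active = inhibition above the solvent-only control well mean plus 3 SD, limit set per screening run, cut at about 23% in these data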;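 note: plate controls were DMSO wells with enzyme for no effect and wells without RNase T1 for full effect; inhibitors block cleavage so intact labeled substrate keeps polarization high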
* = called active by the depositor; i = inactive; ? = inconclusive; · = no result given; + = active, no number. Hits are enriched below; roughly 2.6% of the tested compounds scored in any of these assays.

SMILES	IDE act	CRFBP-R2 block	IDE inh	TPT1 inhibitor	Myeloid diff MLP	CRFR2-BP ag	caTPT1 confirm	RNase T1 inh
O=C(O)CCN1C(=O)c2ccc(Oc3ccc([N+](=O)[O-])cc3)cc2C1=O	4	2	5	-2	·	2	·	·
Cc1cccc2cc(/C=N/Nc3ccc(C(=O)O)cc3)c(Cl)nc12	-8	-14	3	25*	i	2	42*	54*
O=C(CSC1=N/C(=C/c2ccco2)C(=O)N1c1ccc(OC(F)F)cc1)NC1CCS(=O)(=O)C1 (stereo not given)	-1	10	3	28*	i	1	26*	34*
C/C(Cl)=C/CSc1nc2c(c(=O)[nH]c(=O)n2C)n1C(C)C	-2	-9	5	25*	i	-1	9	11
COc1ccc(/C=C(/C(=O)c2ccc(Cl)cc2Cl)n2cncn2)cc1	5	-41	0	0	i	0	·	·
Cc1ccccc1C(=O)NNC(=O)Nc1ccccc1	·	·	2	1	·	·	·	·
O=C(NCCc1ccc(Cl)cc1)c1ccc(Br)s1	0	20	0	0	i	-2	·	·
CCN=c1scc(-c2ccc3c(c2)NC(=O)CO3)n1N=C1CCCC1	7	6	6	43*	?	4	39*	50*
N#Cc1c(N)sc2c1CCN(CCc1ccccc1)C2	-4	-8	10	75*	i	8	71*	82*
COc1cc(-c2cc(C(=O)Nc3c(Cl)cc(Cl)cc3Cl)c3ccccc3n2)cc(OC)c1OC	5	18	0	1	i	-2	·	·
O=C(Nc1nc2ccc(S(=O)(=O)N3CCCCC3)cc2s1)c1ccncc1	2	-9	0	0	i	-1	·	·
O=c1sc2ccccc2n1CCOc1ccccc1	3	36	10	0	i	-3	·	·
O=[N+]([O-])c1ccc(-c2nc(-c3cccs3)c(-c3cccs3)[nH]2)cc1	2	-39	5	63*	i	33	60*	77*
CCC(C)n1c(NC(=O)c2ccccc2)c(C#N)c2nc3ccccc3nc21 (stereo not given)	-4	-28	2	117*	+	3	80*	85*
COc1ccccc1NC(=O)C(C)OC(=O)C1CCC(C(C)(C)C)CC1 (stereo not given)	0	4	1	-1	i	-1	·	·
Cc1cccc(C)c1Nc1c(-c2ccc(N3CCOCC3)cc2)nc2ncccn12	-4	-36	3	30*	i	10	34*	41*
c1ccc(-c2nc(-c3ccco3)n3ccccc23)cc1	-1	-18	4	28*	i	16	25*	30*
CCCn1c(N)c(C(=O)CSc2nnc(-c3cccs3)n2C2CC2)c(=O)[nH]c1=O	2	-12	8	·	i	2	·	·
O=C(C[n+]1cc(-c2ccc(F)cc2)n2c1CCC2)Nc1nc(-c2ccccc2)cs1	2	14	1	1	i	0	·	·
CC(C)(C)NC(=O)C(c1ccccc1F)n1c(=O)c(-c2ccccc2)nc2ccccc21 (stereo not given)	·	·	·	·	i	·	·	·
CCCCn1c(-c2csc(C(C)C)c2)n[nH]c1=S	-2	-8	6	61*	i	0	6	8
Cc1cc(Br)c(NC(=O)CN2CCCC2)c(Br)c1	-6	0	·	·	i	-1	·	·
Cc1ccccc1NC(=O)CSc1nc(Nc2ccccc2)nc(N2CCOCC2)n1	4	28	3	0	i	-5	·	·
COc1ccccc1CN(C)C(=O)COC(=O)c1cc(C)oc1C	3	3	·	·	i	0	·	·
ClCC1NCC(c2ccccc2Cl)c2c1[nH]c1ccccc21 (stereo not given)	1	-20	-8	89*	+	-2	14	21
SMILES	IDE act	CRFBP-R2 block	IDE inh	TPT1 inhibitor	Myeloid diff MLP	CRFR2-BP ag	caTPT1 confirm	RNase T1 inh
Cc1cccc(N=C2NC(=O)/C(=C/c3cccn3C)S2)c1C	-12	-7	10	25*	i	4	37*	49*
COc1ccc(/C=C(\C#N)C(=O)C(C)(C)n2cncn2)cc1	0	-65	7	33*	i	27	3	4
CCc1ccc(C2C(C#N)=C(N)SC(N)=C2C#N)s1	-10	-12	13	91*	i	19	80*	89*
O=C(Nc1ccc(S(=O)(=O)Nc2nccs2)cc1)c1cnc(Cl)c(Cl)c1	-1	0	-4	33*	i	1	31*	48*
Cc1ccc([N+](=O)[O-])cc1NC(=O)CSc1n[nH]c(-c2cccnc2)n1	-2	3	-8	2	i	1	·	·
Cc1ccc(SCC(=O)Nc2cccc(-c3nnc(-c4ccco4)o3)c2)cc1	2	-3	5	2	i	4	·	·
CCCCc1ccc(CC2S/C(=C(\C#N)C(=O)N3CCOCC3)N(c3ccccc3)C2=O)cc1 (stereo not given)	-2	-22	5	35*	i	0	62*	74*
CCNc1ccc(Br)cc(C(=O)/C=C/c2ccccc2Cl)c1=O	1	-9	-3	53*	i	7	88*	94*
COc1ccc(CNC(=O)c2oc3ccc(S(=O)(=O)N4CCOCC4)cc3c2C)cc1	-5	-16	12	-1	i	3	·	·
CCOc1cc(/C=C2\C(=O)ON=C2c2ccccc2)cc(Br)c1O	-10	-37	4	40*	·	24	137*	138*
Cc1ccc(C(=O)NNC(=O)CCCN2C(=O)/C(=C/c3ccccc3Cl)SC2=S)cc1	3	-35	16	38*	i	-1	7	12
CCOC(=O)c1c(/N=C/C2=C(O)CCCC2=O)sc(C)c1C	0	-7	2	-1	i	-4	·	·
CCc1ccc(/C=C2\Oc3c(ccc(O)c3CN3CCN(C)CC3)C2=O)cc1	-10	-19	0	26*	i	48	28*	38*
COCCNC(=O)C1(C)CCCN(C(=O)c2ccc3c(c2)CCO3)C1 (stereo not given)	·	·	·	·	i	·	·	·
O=C(Nc1ccc2c(c1)OCCO2)C(c1ccncc1)n1c(=O)c(-c2cc3ccccc3[nH]2)nc2ccccc21 (stereo not given)	·	·	·	·	+	·	·	·
Cc1cc(N2C(=O)C(O)=C(C(=O)c3cc4ccccc4o3)C2c2cccc(Br)c2)no1 (stereo not given)	-6	2	-3	31*	i	9	13	25*
CC(=O)c1cccc(NC(=O)CNC(=O)c2sc3ccccc3c2Cl)c1	7	-6	4	29*	i	2	45*	57*

Assay outcomes as filed in PubChem BioAssay.
